# Source: paper PMC5869772, “Quantitative profiling of BATF family proteins/JUNB/IRF hetero-trimers using Spec-seq”
# What was measured:
# Test in all cases: Spec-seq (EMSA and sequencing of bound and unbound bands); 100 nM BATFx-JUNB, 1 uM dsDNA library, 50 mM K acetate, 20 mM Tris-acetate, 10 mM Mg acetate, 100 ug/ml BSA, pH 7.9, 10% glycerol, 30 min on ice; native 9% PAGE at 4 C; low values mean tight binding
# Conditions in all cases: protein: recombinant;recombinant; tags: N-terminal mCherry-TEV, cleaved off;C-terminal 6His; copies: 1;1; dsDNA, one strand shown
# [1] = target: T1, BATF;JUNB (human;human, UniProt Q16520;P17275 1-125;148-347, |)
# T1 sequence 1: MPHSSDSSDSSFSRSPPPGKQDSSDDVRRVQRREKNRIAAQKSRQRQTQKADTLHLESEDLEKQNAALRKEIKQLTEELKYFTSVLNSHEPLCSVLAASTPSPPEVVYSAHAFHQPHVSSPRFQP
# T1 sequence 2: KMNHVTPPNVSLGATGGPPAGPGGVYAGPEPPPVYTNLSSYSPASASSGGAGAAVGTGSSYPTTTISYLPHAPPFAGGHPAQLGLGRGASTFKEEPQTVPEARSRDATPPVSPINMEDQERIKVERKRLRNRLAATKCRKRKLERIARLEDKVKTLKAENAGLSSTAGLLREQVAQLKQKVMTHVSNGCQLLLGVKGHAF
# Summary of the method: (§1)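 The protein, at 100 nM, was incubated with 1 μM double-stranded degenerate DNA library for 30 min on ice in NEB Cutsmart buffer with 10% glycerol, then resolved by native 9% PAGE at 4 °C. Excised bound and unbound bands were PCR-barcoded and Illumina-sequenced, and each sequence's relative binding energy in kT is −ln of its bound/unbound read-count ratio.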
# [2] = target: T2, BATF2 (bZIP);JUNB (human;human, UniProt Q8N1L9;P17275 1-142;148-347, |)
# T2 sequence 1: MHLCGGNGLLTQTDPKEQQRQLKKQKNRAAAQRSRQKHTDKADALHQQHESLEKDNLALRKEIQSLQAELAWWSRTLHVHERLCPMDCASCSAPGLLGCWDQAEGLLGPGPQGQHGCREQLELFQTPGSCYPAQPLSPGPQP
# T2 sequence 2: T1 sequence 2
# Summary of the method: as §1
# [3] = target: T3, BATF3;JUNB (human;human, UniProt Q9NR55;P17275 1-127;148-347, |)
# T3 sequence 1: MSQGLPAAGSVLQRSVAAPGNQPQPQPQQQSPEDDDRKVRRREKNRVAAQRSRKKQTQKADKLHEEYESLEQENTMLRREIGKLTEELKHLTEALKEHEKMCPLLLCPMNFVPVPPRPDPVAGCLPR
# T3 sequence 2: T1 sequence 2
# Summary of the method: as §1
Sequence,binding signal [1],binding signal [2],binding signal [3]
GATAGTCTCATTTTCACCCCGTGAAATGAGTTAGTTGTTCCATTACAGTATCTGT,0.169 kT,0.988 kT,0.772 kT
GATAGTCTCATTTTCACCCCGTGAAATGACTCTCTTGTTCCATTACAGTATCTGT,0.11 kT,0.738 kT,0.694 kT
GATAGTCTCATTTTCACCCCGTGAAATGAGTCAGTTGTTCCATTACAGTATCTGT,-0.773 kT,-0.0533 kT,-0.715 kT
GATAGTCTCATTTTCACCCCGTGAAATGACGTTATTGTTCCATTACAGTATCTGT,-0.288 kT,0.0695 kT,-0.68 kT
GATAGTCTCATTTTCACCCCGTGAAAATGAGTCATTGTTCCATTACAGTATCTGT,-1.25 kT,-1.01 kT,-1.35 kT
GATAGTCTCATTTTCACCCCGTGAAATGACGTCATTGTTCCATTACAGTATCTGT,-1.05 kT,-1.32 kT,-1.75 kT
GATAGTCTCATTTTCACCCCGTGAAATGACGGCATTGTTCCATTACAGTATCTGT,-0.148 kT,0.419 kT,-0.439 kT
GATAGTCTCATTTTCACCCCGTGAAATGAGTCACTTGTTCCATTACAGTATCTGT,-0.822 kT,-0.342 kT,-1.03 kT
GATAGTCTCATTTTCACCCCGTGAAATGACTTACTTGTTCCATTACAGTATCTGT,0.0298 kT,0.563 kT,0.342 kT
GATAGTCTCATTTTCACCCCGTGAAAGGACGTCATTGTTCCATTACAGTATCTGT,-0.227 kT,0.108 kT,-0.474 kT
GATAGTCTCATTTTCACCCCGTGAAATGAGACAGTTGTTCCATTACAGTATCTGT,0.654 kT,1.32 kT,1.06 kT
GATAGTCTCATTTTCACCCCGTGAAATGACGTAATTGTTCCATTACAGTATCTGT,-0.759 kT,-0.891 kT,-1.44 kT
